This is part of a sample that, as a whole, favours compounds with a hit. Of some 79,000 tested, about 15% had one in any assay. A number with no mark means an inactive call. Active and inactive are the calls of the source. Rule as the data show it: active = growth inhibition above about 70%; inactive = the rest.

Assay [1] in a line: NCI Yeast Anticancer Drug Screen. Data for the rad50 strain (AID 155).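 Also: 0% = growth of vehicle-only cultures of the same strain.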 As to conditions: S. cerevisiae rad50 strain growth inhibition; at 50.0 µM; hits give high values. The method, boiled down: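 DNA repair mutant yeast, compound exposure, growth read-out; inhibition is taken relative to vehicle.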
The nature of assay [2]: NCI Yeast Anticancer Drug Screen. Data for the mec2-1 strain (AID 157). The settings on record: S. cerevisiae mec2-1 strain, at 50.0 µM, hits give high values. The procedure, abridged:
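Cells of the genetically defined mec2-1 yeast strain are incubated with test compound. Inhibition of growth is calculated against vehicle-treated controls.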

The nature of assay [3]: NCI Yeast Anticancer Drug Screen. Data for the sgs1 mgt1 strain (AID 161).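 Also: 0% = growth of cultures given vehicle only.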 As to conditions: S. cerevisiae sgs1 mgt1 strain, at 50.0 µM, hits give high values. The procedure, abridged: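 Mutant yeast exposed to compound; growth scored against vehicle-only wells.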
A short description of assay [4]: NCI Yeast Anticancer Drug Screen. Data for the cln2 rad14 strain (AID 165).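 Also: 0% = growth equal to vehicle treated cultures.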 As to conditions: S. cerevisiae cln2 rad14 strain, at 50.0 µM, hits give high values. The method, boiled down:
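The screen exposed genetically defined yeast (cln2 rad14) to test compounds and scored growth inhibition relative to vehicle-treated controls.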

A short description of assay [5]: NCI Yeast Anticancer Drug Screen. Data for the bub3 strain (AID 167). The settings on record: S. cerevisiae bub3 mutant strain, at 50.0 µM, hits give high values. The method, boiled down:
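In this screen, a yeast mutant lacking normal mitotic checkpoint function is challenged with compound. Relative growth versus vehicle gives the inhibition value.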

A short description of assay [6]: NCI Yeast Anticancer Drug Screen. Data for the mlh1 rad18 strain (AID 175). The settings on record: S. cerevisiae mlh1 rad18 strain growth inhibition; at 50.0 µM; hits give high values. The method, boiled down:
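Compound-treated yeast growth, normalised to vehicle controls. Strain bears defined DNA repair mutations.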

In the case of `CNc1ncn(-c2c(C)cccc2C)c(=O)n1`, the growth inhibition is -2.5% in assay [1]; -3.6% in assay [2]; 8.85% in assay [3]; -15.8% in assay [4]; -2.65% in assay [5]; 4.05% in assay [6].

Turning to `CCOC(=O)C(C#N)(CCC#N)CCC#N`, the growth inhibition in assay [1] was 26.3%; in assay [2], 6.8%; in assay [3], 9.05%; in assay [4], -3.45%; in assay [5], 9.4%; in assay [6], 12.6%.

For `[O-]c1c(Cl)c(Cl)c(O[P+](c2ccccc2)(c2ccccc2)c2ccccc2)c(Cl)c1Cl`, the growth inhibition in assay [1] was 99.2% (active); in assay [2], 99.4% (active); in assay [3] it was 99.5% (active); in assay [4], 97.9% (active); in assay [5], 99% (active); in assay [6], 99.2% (active).

For `C[n+]1ccccc1/C=C/c1ccc2c(c1)OCO2`, the growth inhibition is 18.3% in assay [1]; 5.9% in assay [2]; 22.5% in assay [3]; -0.45% in assay [4]; 29.9% in assay [5]; 6.6% in assay [6].

Regarding `O=C1CCC=Cc2c(O)ccc(O)c21`, the growth inhibition in assay [1] was 8.65%; in assay [2] it was -5.25%; in assay [3], 17.8%; in assay [4], 0.55%; in assay [5] it was -1.1%; in assay [6], 27.9%.

Turning to `O=[N+]([O-])c1ccc2[nH]c(-c3ccccc3)cc2c1`, the growth inhibition in assay [1] is 5.2%; in assay [2] it was 10.8%; in assay [3], -3.6%; in assay [4], 7.3%; in assay [5], -2.2%; in assay [6], 18.9%.

In the case of `O=[N+]([O-])c1ccc(C2ON2c2ccccc2)cc1` (stereo unspecified) (tested in a mixture with another compound), the growth inhibition is 3.95% in assay [1]; -1.45% in assay [2]; 20.7% in assay [3]; -9.7% in assay [4]; -7.4% in assay [5]; 25.6% in assay [6].

`OCC1OC(n2nc(-c3ccccc3)nc2-c2cnccn2)C(O)C(O)C1O` (stereo unspecified): the growth inhibition in assay [1] was -37.4%; in assay [2], -35.8%; in assay [3] it was -31.4%; in assay [4], 3.65%; in assay [5], -46.1%; in assay [6] it was -43.5%.

For `COC(=O)c1cc2c(cc1CC1Cc3cc4c(cc3C1=O)CCC4)CCC2` (stereo unspecified), the growth inhibition was -16.1% in assay [1]; -42.3% in assay [2]; -10.4% in assay [3]; 9.3% in assay [4]; 19.6% in assay [5]; 1.65% in assay [6].

On to `COC1CC(NC(C)=O)C(O)C(C)O1` (stereo unspecified), for which the growth inhibition in assay [1] is -10.2%; in assay [2], -12.4%; in assay [3] it was -10.6%; in assay [4] it was -40%; in assay [5] it was 5.65%; in assay [6], 1.5%.

`OC(C(=S)N1CCCC1)(c1ccccc1)c1ccccc1`: the growth inhibition in assay [1] is 10.8%; in assay [2], 17.3%; in assay [3], 24.2%; in assay [4], 8.45%; in assay [5], 9.6%; in assay [6], -0.6%.

Take `C[Si](C)(Cl)c1ccccc1`: the growth inhibition in assay [1] was -47.6%; in assay [2], -27.4%; in assay [3], -11.7%; in assay [4], 17.4%; in assay [5], -23.6%; in assay [6] it was -18.4%.

As for `COC(=O)c1c(C(=O)Nc2ccc(Cl)cc2)c(C)n(NC(N)=O)c1C`, the growth inhibition in assay [1] was -6.45%; in assay [2] it was 8.8%; in assay [3], 6.9%; in assay [4], -45.5%; in assay [5], 1.15%; in assay [6] it was 3.95%.

For the compound `Nc1c(-c2ccccc2[N+](=O)[O-])nc2ccccn12`, the growth inhibition is -16.1% in assay [1]; -43.5% in assay [2]; -49.3% in assay [3]; -2.15% in assay [4]; -19.2% in assay [5]; -21.1% in assay [6].

Take `CC(=O)N(C(C)=O)c1ccc2c(c1)Cc1ccccc1-2`: the growth inhibition in assay [1] was 14.9%; in assay [2], -12.9%; in assay [3], 17.4%; in assay [4], 3.85%; in assay [5], 35.3%; in assay [6], 15.1%.

For `Oc1cncc2ccccc12`, the growth inhibition was 3.35% in assay [1]; 5.2% in assay [2]; 11.2% in assay [3]; -1.35% in assay [4]; 1.6% in assay [5]; -4.85% in assay [6].

As to `CCOC(=O)C[P+](c1ccc(OC)cc1)(c1ccc(OC)cc1)c1ccc(OC)cc1`, the growth inhibition was 90.8% (active) in assay [1]; 95.8% (active) in assay [2]; 92.5% (active) in assay [3]; 92.9% (active) in assay [4]; 92.3% (active) in assay [5]; 91.5% (active) in assay [6].

For the compound `NC(=O)/N=C/c1c(O)c2ccccc2oc1=O`, the growth inhibition in assay [1] is 9.6%; in assay [2], -0.8%; in assay [3] it was -11.6%; in assay [4], -3.35%; in assay [5] it was -42%; in assay [6], -3.1%.

With `COc1cc2c(cc1O)C(Cc1ccccc1)N(C)CC2O` (stereo unspecified), the growth inhibition is -12.6% in assay [1]; -4.7% in assay [2]; -4% in assay [3]; -5.7% in assay [4]; -7.55% in assay [5]; 0% in assay [6].

As to `COc1ccc(N=Cc2ccc([N+](=O)[O-])cc2)cc1`, the growth inhibition in assay [1] is 27.9%; in assay [2], 0.75%; in assay [3] it was 15.2%; in assay [4], -22.4%; in assay [5] it was 9.9%; in assay [6], 36.1%.

As to `COc1ccc(C[n+]2ccccc2C#N)cc1OC`, the growth inhibition in assay [1] is 4.7%; in assay [2] it was -13.8%; in assay [3] it was -10.4%; in assay [4], -15.8%; in assay [5] it was 4.25%; in assay [6], 3.2%.

These data come from PubChem BioAssay (NCI).
